Only some compounds are listed: those with a hit (about 6.7% of all), similar ones and a draw of the others.
Pf_Dd2_growth: P. falciparum Dd2 growth inhibition | activity change, % at 10 µM | SYBR Green, 72 h; hits give low values | 94,000 compounds, 2.3% hits | AID 1159554; in the data active = activity change below about -80%; inconclusive = no clear call, values can overlap the other calls
C_diff_growth: inhibitors of Clostridium difficile growth. 86,000 compounds, 0.25% hits. growth activity, negative = inhibition, % at 16 µg/mL (by protocol). AID 1259249. Clostridium difficile clinical isolate growth, OD600, 24 h; hits give low values;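 active = mean growth activity at or below -80% and every replicate also at or below -80%; inconclusive = mean at or below -80% but some replicate above -80%; inactive = mean growth activity above -80%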;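 also: 0% = DMSO wells and -100% = levofloxacin 16 µg/mL wells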
T_cruzi_growth-1: inhibitors of T. cruzi proliferation | T. cruzi beta-gal in NIH3T3, GalScreen luminescence, 90 h | inhibition, % at 8.34 µM | 77,000 compounds, 5.9% hits | AID 624255;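 active = mean inhibition above about 93%, with at least 55% of replicates each passing it, limit read from the data, passing the limit was not always enough; inconclusive = only one of those two conditions holds; inactive = neither condition holds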
T_cruzi_growth-2: inhibitors of T. cruzi proliferation; shares compounds with T_cruzi_growth-1; T. cruzi beta-gal in NIH3T3, GalScreen luminescence, 90 h; inhibition, % at 8.35 µM; 5,600 compounds, 72% hits; AID 651739;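 active = mean replicate inhibition above about 95% and at least 55% of replicates individually reaching it, limit read from the data; inconclusive = only one of the two criteria is met; inactive = neither criterion is met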
T_cruzi_growth-3: inhibitors of T. cruzi proliferation; shares compounds with T_cruzi_growth-1; T. cruzi beta-gal in NIH3T3, GalScreen luminescence, 90 h; 5,600 compounds, 21% hits; inhibition, % at 2.09 µM;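 active = mean inhibition above about 95%, with at least 55% of replicates also reaching it, limit read from the data; inconclusive = meets just one of the two conditions; inactive = meets neither condition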;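 also: plate controls were neutral control median for no effect and positive control median for full effect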
NIH3T3_tox: cytotoxicity in mouse NIH/3T3 fibroblasts; shares compounds with T_cruzi_growth-1; NIH/3T3 viability, CellTiter-Glo ATP luminescence, 90 h; cytotoxicity (signal decrease), % at 8.35 µM; 5,600 compounds, 14% hits; AID 651742;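 active = mean signal decrease across replicates above about 35% based on untreated-well scatter, with enough replicates individually passing, limit read from the data; inconclusive = no rule stated though some were filed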;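 also: 0% = median of neutral control wells and 100% = median of positive control wells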
NIH3T3_tox_2: kills mouse NIH/3T3 fibroblasts | shares compounds with T_cruzi_growth-1 | NIH/3T3 viability, CellTiter-Glo ATP luminescence, 90 h | inhibition, % at 24.9 µM | 5,600 compounds, 56% hits | AID 651744;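 active = mean loss of cell viability signal at or above a set limit, and enough replicates individually reaching it; inconclusive = meets only the mean limit or only the replicate share; inactive = meets neither condition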;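 also: 0% = median of neutral control wells and 100% = median of positive control wells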
An asterisk follows results filed as active; ? = inconclusive; . = no result shown.

SMILES Pf_Dd2_growth C_diff_growth T_cruzi_growth-1 T_cruzi_growth-2 T_cruzi_growth-3 NIH3T3_tox NIH3T3_tox_2
Cc1noc(C)c1S(=O)(=O)Nc1cccc2c1O[C@H](CN(C)Cc1ccc(-c3ccccc3)cc1)[C@H](C)CN([C@H](C)CO)C2=O -48 8 108* 54 29 -14 2
C[C@@H]1CCCCO[C@@H](CN(C)C(=O)Nc2cccc3ccccc23)[C@@H](C)CN([C@H](C)CO)C(=O)c2cc(NS(=O)(=O)c3ccc(Cl)cc3)ccc2O1 -57 -5 32 . . . .
C[C@@H]1CCCCO[C@@H](CN(C)Cc2ccncc2)[C@@H](C)CN([C@@H](C)CO)C(=O)c2cc(NC(=O)c3ccncc3)ccc2O1 12 -12 18 . . . .
C[C@H]1CN([C@@H](C)CO)C(=O)c2cc(C#Cc3cccc(F)c3)cnc2O[C@@H]1CN(C)C(=O)c1ccccc1F ? 7 110* 101* 28 -20 0
C[C@H](NC(=O)C[C@H]1CC[C@H](NC(=O)CN2CCOCC2)[C@H](CO)O1)c1ccccc1 5 . 39 . . . .
COc1ccc(CN(C)C[C@H]2OCCCC[C@H](C)Oc3ccc(NC(=O)C4CCCCC4)cc3C(=O)N([C@@H](C)CO)C[C@@H]2C)cc1 -58 10 104* 107* 46 -18 69*
O=C(N[C@H]1C[C@@H]2O[C@H](CO)CC[C@@H]2O[C@@H]1CCc1ccc(-c2ccccc2)cc1)c1cnccn1 -21 -3 . . . . .
COc1cccc(CNC(=O)[C@H]2[C@H](CO)[C@H]3Cn4c(cccc4=O)[C@@H]2N3C(=O)C2CCCCC2)c1 . 3 157* 77 12 -25 -16
C[C@H]1CN([C@@H](C)CO)C(=O)c2ccccc2-c2ccccc2CO[C@H]1CN(C)S(=O)(=O)c1ccsc1 11 -1 -31 . . . .
C[C@@H]1CN([C@H](C)CO)S(=O)(=O)c2ccc(C#CC3CCCC3)cc2O[C@H]1CN(C)C(=O)c1cccc(F)c1 -85* . 123* 101* 90 5 103*
CC(C)CC#Cc1ccc2c(c1)O[C@@H](CN(C)C(=O)NC(C)C)[C@@H](C)CN([C@H](C)CO)S2(=O)=O -25 . 51 . . . .
COc1cccc(S(=O)(=O)N2CCCCN3[C@H](CO)[C@H](c4ccc(-c5cncnc5)cc4)[C@@H]3C2)c1 33 8 36 . . . .
Cc1ccc(S(=O)(=O)Nc2ccc3c(c2)CC(=O)N([C@@H](C)CO)C[C@H](C)[C@H](CN(C)C(=O)NC2CCCCC2)O3)cc1 15 -12 2 . . . .
COc1cccc(-c2ccc3n(c2=O)C[C@@H]2[C@@H](CO)[C@H](C(=O)NCCN4CCCCC4)N(C)[C@H]32)c1 . -9 -60 . . . .
C[C@H](CO)N1C[C@H](C)[C@@H](CN(C)C)OCCCC[C@H](C)Oc2ccc(NC(=O)Nc3ccc(C(F)(F)F)cc3)cc2C1=O 37 6 36 . . . .
Cc1noc(C)c1S(=O)(=O)N(C)C[C@@H]1OCCCC[C@@H](C)Oc2ccc(NC(=O)Nc3ccc(C(F)(F)F)cc3)cc2C(=O)N([C@H](C)CO)C[C@@H]1C -44 7 91 . . . .
CC(C)C#Cc1ccc2c(c1)O[C@H](CN(C)C(=O)NC(C)C)[C@@H](C)CN([C@@H](C)CO)S2(=O)=O 8 5 89 . . . .
N#C[C@H]1[C@@H](c2ccc(C3=CCCCC3)cc2)[C@@H](CO)N1C(=O)c1ccccn1 -29 4 103* 104* 117* 6 105*
C[C@H](CO)N1C[C@H](C)[C@H](CN(C)C(=O)Cc2ccncc2)Oc2ncc(C#C[C@@H](C)O)cc2C1=O 8 -8 . . . . .
O=C(Nc1ccccc1F)N[C@@H]1C=C[C@H](CC(=O)N2CCCCC2)O[C@H]1CO 14 -2 2 . . . .
COc1cccc(-c2ccc3c(c2)O[C@@H](CN(C)Cc2cccnc2)[C@@H](C)CN([C@@H](C)CO)S3(=O)=O)c1 -28 -3 95* ? 72 16 53*
C[C@@H]1CCCCO[C@@H](CN(C)S(=O)(=O)c2ccccc2)[C@@H](C)CN([C@H](C)CO)C(=O)c2cc(NC(=O)Nc3ccc4c(c3)OCO4)ccc2O1 -77 2 35 . . . .
Cc1cccc(S(=O)(=O)N2C[C@@H]3[C@H](c4ccccc42)[C@H](CO)N3Cc2ccc3c(c2)OCO3)c1 -46 3 109* 101* 108* 24 -31
N#C[C@H]1[C@@H](c2ccc(C3=CCCC3)cc2)[C@@H](CO)N1C(=O)NC1CCCCC1 -27 -8 . . . . .
C[C@@H]1CN([C@@H](C)CO)C(=O)c2cccc(NC(=O)c3ccncc3)c2O[C@H]1CN(C)Cc1ccccc1 -15 -2 64 . . . .
SMILES Pf_Dd2_growth C_diff_growth T_cruzi_growth-1 T_cruzi_growth-2 T_cruzi_growth-3 NIH3T3_tox NIH3T3_tox_2
Cc1cccc(-c2ccc([C@@H]3[C@@H](CO)N4CCCCN(CCC(F)(F)F)C[C@@H]34)cc2)c1 -22 24 93 . . . .
C[C@H](CO)N1C[C@H](C)[C@H](CN(C)Cc2ccc(C(=O)Nc3ccccc3N)cc2)Oc2ccc(NC(=O)C3CC3)cc2CC1=O -33 -6 78 . . . .
C[C@@H]1CN([C@@H](C)CO)C(=O)c2cc(NS(=O)(=O)c3cccs3)ccc2O[C@@H](C)CCCCO[C@H]1CN(C)C(=O)Nc1cccc2ccccc12 -77 18 63 . . . .
C[C@H](CO)N1C[C@H](C)[C@@H](CN(C)Cc2cccc(C(F)(F)F)c2)OCc2ccccc2-c2c(n(C)c3ccccc23)C1=O ? 22 . . . . .
CO[C@H]1CN(C)C(=O)c2cc(NC(=O)c3cc(C)on3)ccc2OC[C@H](C)N(C)C[C@H]1C 0 . -55 . . . .
C[C@@H]1CN([C@H](C)CO)S(=O)(=O)c2ccc(-c3ccccc3)cc2O[C@@H]1CN(C)Cc1cccc(F)c1 -52 4 124* 112* 88 12 104*
C[C@@H]1CN([C@H](C)CO)C(=O)c2cc(NS(=O)(=O)c3cccs3)ccc2O[C@@H](C)CCCCO[C@@H]1CN(C)Cc1ccc(Cl)c(Cl)c1 -38 3 ? 91 111* 100* 91*
Cc1ccc(S(=O)(=O)Nc2ccc3c(c2)C(=O)N([C@H](C)CO)C[C@H](C)[C@@H](CN(C)S(=O)(=O)c2cccs2)OCCCC[C@H](C)O3)cc1 . -7 . . . . .
C[C@@H]1CN([C@H](C)CO)C(=O)c2cc(C#CC3CCCCC3)cnc2O[C@H]1CN(C)C(=O)Nc1ccccc1 -39 -3 . . . . .

Source: PubChem
